Here are results for 28 compounds from PubChem BioAssay (NCATS).

Results filed as inconclusive are left out. A call without a number means that no potency is given here. Values without a mark were called inactive. Active and inactive are the calls of the source. Calls come from the whole dose curve; as a rule, active = well fitted inhibition curve with a large enough effect; inconclusive = small, poorly fitted or top-dose-only effect; inactive = flat fitted curve, though single readings scatter. Where a SMILES comes first, the peptide text is derived from it. The star is where a group is joined. βNA = c1ccc2cc(N*)ccc2c1; Cbz = O=C(OCc1ccccc1)*

The target in the experiment is Calcium and integrin-binding protein 1 (Homo sapiens) (UniProt Q99828). As to the kind of experiment: Primary qHTS for Identification of Calcium Integrin Binding Protein 1 (CIB1) Competitor (AID 1508620).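 Note: GST tagged CIB1 binding a fluorescein labelled alphaIIb integrin peptide tracer; top concentration of the series differs between compounds.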 The note with it: CIB1-GST / FITC-alphaIIb peptide fluorescence polarization; series mostly up to 57.7 µM. The method, boiled down: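 CIB1-GST (1 uM final) and compound incubated 15 min at room temperature before adding FITC-alphaIIb peptide tracer (100 nM final). Competition for binding read by fluorescence polarization (ex 480, em 540) after another 15 min at room temperature.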
Chain of Calcium and integrin-binding protein 1 (Homo sapiens) (Q99828 whole entry, looked up): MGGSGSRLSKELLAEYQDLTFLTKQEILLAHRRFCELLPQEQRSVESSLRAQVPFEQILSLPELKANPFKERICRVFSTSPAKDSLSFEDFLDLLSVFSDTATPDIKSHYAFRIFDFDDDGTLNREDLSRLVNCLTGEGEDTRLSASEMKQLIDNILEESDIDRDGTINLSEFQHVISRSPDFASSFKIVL
(In general: In qHTS, concentration-response curves come from the screen itself.)
With `COc1cc(C2CC(=O)Nc3c2cc(Br)c2ccccc32)cc(OC)c1OC` (stereo not drawn), the Potency entry is “inactive”.
Take `CCC(C)/C=C(C)/C=C/C1=CC2=C(Cl)C(=O)C(C)(OC(C)=O)C(=O)C2=CN1C(CCC(=O)O)C(=O)O` (stereo not drawn): the Potency entry was “inactive”.
On the same count and under the same terms, under `CC(=O)/C=C/C1C(C)CC(O[C@@H]2O[C@H](CO)[C@@H](O)[C@H](O)[C@H]2O)CC1(C)C` (stereo partly drawn) stands “inactive”; under `CC12CC(c3ccoc3)OC(=O)C1CCC1(C)C2CCC(O)C1(C)O` (stereo not drawn), “inactive”; under `C/C(=C\C1CCC(C)C2CCC3(C)OC123)C(=O)O` (stereo not drawn), “inactive”.
The same measure, in the same setting: under `NC1Nc2ccccc2C1(N)CC1NC(=O)C(Cc2ccccc2)NC(=O)C(Cc2ccccc2)NC1=O` (stereo not drawn) stands “inactive”; under `O=C(/C=C/c1ccc(O)c(O)c1)O[C@@H]1[C@@H](O)[C@H](OC2CCCCC2O)O[C@H](CO)[C@H]1O` (stereo partly drawn), “inactive”.
Same read-out and setting: next, `C=C1C(=O)OC[C@H]2C(C(=O)O)=CC3CC(C)(C)C[C@@]132` (stereo partly drawn): “inactive”.
`OC[C@@]1(O)CO[C@@H](OC[C@H]2O[C@@H](Oc3ccccc3)[C@H](O)[C@@H](O)[C@@H]2O)[C@@H]1O`: the Potency result was “inactive”.
Turning to `C=C1C(OC(C)=O)CCC2(C)CC3(O)OC(=O)C(C)=C3CC12` (stereo not drawn), the Potency result was “inactive”.
Same read-out and setting: under `CC(C)(O)C1CCC2(C)CCCC(C)(O)C2C1` (stereo not drawn) stands “inactive”.
The same measure, in the same setting: under `O=C(/C=C/c1ccc(O)cc1)OCC1OC(O)C(OC2OC(CO)C(O)C(O)C2O)C(O)C1O` (stereo not drawn) stands “inactive”; under `CC1(C)C=Cc2c(ccc3c2N=C2C(C)(C)[C@@H]4C[C@]56CCCN5C(=O)[C@@]4(C[C@]23O)NC6=O)O1`, “inactive”.
Same read-out and setting: under `C/C=C(\C)C(=O)OCC1OC(OCC2OC(OC3(CO)OC(CO)C(O)C3O)C(O)C(O)C2O)C(O)C(O)C1O` (stereo not drawn) stands “inactive”; under `Fc1cccc(CN(C2=NCCN2)c2c(Cl)cccc2Cl)c1`, “inactive”; under `C=C1CC23CC(=O)C4C(CO)(CO)CCCC4(C)C2CCC1C3` (stereo not drawn), “inactive”.
Consider `Cc1c(NC(=O)N2CCOCC2)ccc2c1c1ccccc1n2C(C)C`, for which the Potency entry is “inactive”.
In the case of `O=C(O)C[C@H]1CCC(=O)[C@@H]1C/C=C\CCO`, the Potency entry is “inactive”.
On the same count and under the same terms, under `CCC(C)C(=O)OC[C@H]1O[C@H](O[C@H]2O[C@H](CO)[C@@H](O)[C@H](O)[C@H]2O)[C@H](O)[C@@H](O)[C@@H]1O` (stereo partly drawn) stands “inactive”; under `CC(C)C(O)(CO)CCO[C@@H]1O[C@H](CO[C@H]2OC[C@](O)(CO)[C@H]2O)[C@@H](O)[C@H](O)[C@H]1O` (stereo partly drawn), “inactive”; under `COc1ccc(C(=O)CC(=O)O)c2c1C=CC(C)(C)O2`, “inactive”.
Still for that read-out and setting: next, `Cc1sc(C)c(C(=O)NC2(c3ccc(C(=O)O)cc3)CC2)c1Cc1ccc(C(F)(F)F)cc1`: “inactive”.
With `C/C=C(/C)C(=O)OC1C(OC(C)=O)C23C(O)OC4(CCC5C6(C)CCC(OC7OC(C(=O)O)C(O)C(OC8OC(CO)C(O)C(O)C8OC8OC(C)C(O)C(O)C8OC8OCC(O)C(O)C8O)C7OC7OC(CO)C(O)C(O)C7O)C(C)(C)C6CCC5(C)C4(C)CC2OC(C)=O)C3CC1(C)C` (stereo not drawn), the activity change, negative = inhibition is 3.17% [at 12.4 µM].
In the case of `CC(C)=CCC[C@](C)(O[C@@H]1O[C@H](CO[C@@H]2OC[C@H](O)[C@H](O)[C@H]2O)[C@@H](O)[C@H](O)[C@H]1O)[C@H]1CC[C@]2(C)[C@@H]1[C@H](O)C[C@@H]1[C@@]3(C)CC[C@H](O[C@@H]4O[C@H](CO)[C@@H](O)[C@H](O)[C@H]4O[C@@H]4O[C@H](CO)[C@@H](O)[C@H](O)[C@H]4O)C(C)(C)[C@@H]3CC[C@]12C`, the Potency result was “inactive”.
On the same count and under the same terms, next, `CC(C)CC(NC(=O)OCc1ccccc1)C(=O)NC(CC(C)C)C(=O)NC(CCC(=O)O)C(=O)Nc1ccc2ccccc2c1` (stereo not drawn) (Cbz-Leu-Leu-Glu-βNA; configuration not given here): “inactive”.
As to `C[C@@H]1O[C@@H](O[C@@H]2[C@@H](O)[C@H](O[C@H]3[C@H](O[C@H]4CC[C@@]5(C)C(CC[C@]6(C)C5CC=C5[C@@H]7CC(C)(C)CC[C@]7(C(=O)O[C@@H]7O[C@H](CO)[C@@H](O)[C@H](O)[C@H]7O)CC[C@]56C)C4(C)C)O[C@H](C(=O)O)[C@@H](O)[C@@H]3O)OC[C@H]2O)[C@H](O)[C@H](O)[C@H]1O` (stereo partly drawn), the Potency result is “inactive”.
As for `C=C(CCO)C(=O)OCC1OCC(OC(=O)C(=C)CCO[C@@H]2O[C@H](COC(=O)C(=C)CCO[C@@H]3O[C@H](CO)[C@@H](O)[C@H](O)[C@H]3O)[C@@H](O)[C@H](O)[C@H]2O)C(O)C1O` (stereo partly drawn), the Potency entry is “inactive”.
Same read-out and setting: next, `CC1(C)CCCC2(C)c3c4c(c(=O)oc(=O)c3=CCC12)=CCC1C(C)(C)CCCC41C` (stereo not drawn): “inactive”.
